MPTP inh: permeability transition pore inhibition | isolated mouse mitochondria, Ca2+ swelling absorbance, 30 min | inhibition, % at 10 µM | 360,000 tested, 1.4% active | AID 602449;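 active means inhibition of 50% or more, scaled per plate between neutral and stimulator controls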;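 further: 0% = DMSO wells given calcium and 100% = 1 mM EGTA wells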
Calb FLC: C. albicans growth modulation with fluconazole; 300,000 tested, 0.57% active; AID 1979; growth inhibition, % (test concentration not listed); C. albicans CaCi-2 (fluconazole-resistant clinical isolate) + fluconazole, Alamar Blue growth, 48 h;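 active means growth inhibition above about 58% in most replicates, limit read from the data, passing the limit was not always enough; inconclusive means exactly half the replicates above a set limit; inactive means most replicates below a set limit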;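 further: all wells also contain fluconazole at 8 µg/ml as a sub-toxic cotreatment; 0% = median of DMSO wells and 100% = median of geldanamycin control wells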
Mdm2 MdmX PPI: human Mdm2/MdmX binding inhibition. SaOS-2 split-luciferase Mdm2/MdmX complementation, luminescence. 330,000 tested, 3% active. inhibition, % at 8 µM. O15151+Q00987;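 active means inhibition of at least 50% at 8 µM in the primary screen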
Target sequence (O15151 whole entry, looked up): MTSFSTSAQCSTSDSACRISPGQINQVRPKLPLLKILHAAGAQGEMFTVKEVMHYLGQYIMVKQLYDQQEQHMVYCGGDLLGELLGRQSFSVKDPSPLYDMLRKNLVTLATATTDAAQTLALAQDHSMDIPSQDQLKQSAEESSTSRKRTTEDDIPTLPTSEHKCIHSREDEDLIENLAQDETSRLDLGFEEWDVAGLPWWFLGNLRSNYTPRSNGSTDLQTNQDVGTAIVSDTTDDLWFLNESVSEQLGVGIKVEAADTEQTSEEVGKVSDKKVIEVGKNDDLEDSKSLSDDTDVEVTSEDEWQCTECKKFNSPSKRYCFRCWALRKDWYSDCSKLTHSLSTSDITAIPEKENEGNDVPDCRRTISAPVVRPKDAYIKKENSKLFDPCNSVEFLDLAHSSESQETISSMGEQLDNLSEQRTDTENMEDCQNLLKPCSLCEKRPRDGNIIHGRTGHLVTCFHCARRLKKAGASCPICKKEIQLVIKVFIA
Target sequence (Q00987 whole entry, looked up): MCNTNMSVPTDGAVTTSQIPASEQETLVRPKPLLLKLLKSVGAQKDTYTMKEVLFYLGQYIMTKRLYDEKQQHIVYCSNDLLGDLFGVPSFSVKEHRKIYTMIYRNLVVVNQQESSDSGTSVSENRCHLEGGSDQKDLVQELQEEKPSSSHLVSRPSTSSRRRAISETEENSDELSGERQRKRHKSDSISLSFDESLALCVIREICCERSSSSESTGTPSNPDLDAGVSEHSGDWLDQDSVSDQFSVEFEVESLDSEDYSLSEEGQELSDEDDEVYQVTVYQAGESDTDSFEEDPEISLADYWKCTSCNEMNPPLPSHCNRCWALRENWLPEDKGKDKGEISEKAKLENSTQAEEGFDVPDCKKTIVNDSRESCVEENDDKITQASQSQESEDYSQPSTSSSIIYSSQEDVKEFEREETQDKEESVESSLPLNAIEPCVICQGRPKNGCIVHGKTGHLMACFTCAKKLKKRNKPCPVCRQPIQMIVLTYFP
Beta apoptosis: blocks beta cell apoptosis; INS-1E cytokine-induced death, ATP luminescence, 48 h; percent of positive-control rescue, neutral wells zero; protection from apoptosis, % (no concentration beside the values); 300,000 tested, 0.8% active; AID 435005;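 active means Every replicate reaches about 75%, or at least half do and their mean reaches it too, limit read from the data; inconclusive means At least half of replicates reach the limit but their mean does not; inactive means Under half of replicates reach the limit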;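 further: 0% = cytokine-treated negative control wells and 100% = positive control rescue; higher means more ATP so stronger rescue from cytokine killing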
CSC inhib: blocks cancer stem cells; inhibition, % at 7.5 µM; cancer stem cell-like cells viability, luminescence; 300,000 tested, 1.1% active; in the data active means inhibition above about 75%; inconclusive means no clear call, values can overlap the other calls; tested in HMLE shEcad cells
MPTP counter: membrane potential counter-screen of mitochondrial pore inhibitors. shares compounds with MPTP inh. isolated mitochondria, Rhodamine 123 fluorescence. inhibition, % at 10 µM. 5,000 tested, 78% active; in the data active means inhibition above about 22%;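 further: 0% = DMSO vehicle and 100% = positive control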
MPTP swell DR: dose response confirmation of mitochondrial permeability transition pore inhibitors; IC50, µM; 780 tested, 58% active; shares compounds with MPTP inh; isolated mitochondria swelling, absorbance; in the data active means IC50 below about 20 µM
MPTP counter DR: MPTP inhibitor counter-screen activity, dose response; IC50, µM; shares compounds with MPTP inh; AID 651564; 780 tested, 49% active; isolated mitochondria counterscreen, fluorescence read-out; in the data active means IC50 below about 80 µM
Starred values were filed as active, the others as inactive; i = inactive; ? = inconclusive; · = no result shown. The list is not random: actives were taken first. Their share in the collection is about 4.8%.

SMILES | MPTP inh | Calb FLC | Mdm2 MdmX PPI | Beta apoptosis | CSC inhib | MPTP counter | others
O=C(NNc1c2ccccc2nc2ccccc12)c1ccc(O)cc1O | -1 | -7 | -5 | 17 | 19 | ·
COc1cccc(C(O)c2nc(-c3ccc(N(C)C)cc3)cs2)c1 (stereo not given) | 17 | · | · | · | · | ·
Cc1cc(C)cc(Cn2cc(CN3CC(N4CCSCC4)CS3(=O)=O)nn2)c1 (stereo not given) | 0 | · | · | · | · | ·
O=C(NNc1ncnc2sccc12)c1ccc(Cl)cc1 | 32 | -13 | -12 | 13 | 3 | ·
C[C@H](CO)N1C[C@H](C)[C@H](CN(C)S(=O)(=O)c2cccs2)Oc2ncc(-c3cc4ccccc4o3)cc2C1=O | -1 | · | · | · | · | ·
CC(C)[C@H](NC(=O)c1ccc(Cl)c([N+](=O)[O-])c1)C(=O)NCc1ccc(Cl)cc1Cl | 86* | 14 | -8 | -4 | 0 | 93*
O=S(=O)(c1cc(F)ccc1F)N1CCC2(CC1)OCCN2S(=O)(=O)c1cccs1 | -1 | -2 | 1 | 0 | 13 | ·
Cn1cc(CNCc2cn(C)nc2-c2ccc(C3CCCCC3)cc2)cn1 | 92* | -3 | 25 | 0 | · | -6 | MPTP swell DR=8.8*;MPTP counter DR=71*
CCCCCC(=O)NNC(=O)c1c(O)c2ccccc2n(CC)c1=O | 2 | 36 | 48 | -1 | 2 | ·
COc1cc(NC(=O)c2ccccc2)c(OC)cc1Cl | -3 | -3 | 12 | 9 | -5 | ·
COc1cccc(NC(=O)c2cccc(C)c2[N+](=O)[O-])c1 | 1 | -9 | 9 | -4 | 15 | ·
O=C(NCCCCc1ccccc1)Nc1cccc(F)c1 | 56* | 3 | 10 | -1 | 6 | 96*
O=C(Cc1cccs1)Nc1nc(-c2ccc(F)cc2F)cs1 | 73* | -48 | -9 | 5 | · | 91*
Cc1ccc(/C=C2/Sc3ccc(C(=O)N4CCN(c5ccccn5)CC4)cc3NC2=O)cc1 | -1 | -3 | 12 | -7 | 12 | ·
Cc1cc(C)nc(SC(C)CNS(=O)(=O)c2ccccc2)n1 (stereo not given) | -2 | 3 | -5 | -6 | -10 | ·
c1coc(Cn2c(-c3ccco3)nc3ccccc32)c1 | 51* | 1 | 21 | -1 | -4 | -7
CCCCCN(C(=O)CCC(=O)OCC(=O)N(CC)C1CCCCC1)c1c(N)n(CCCC)c(=O)[nH]c1=O | -1 | 2 | -5 | -6 | -8 | ·
COc1cccc(CNC(=O)C2CCN(S(=O)(=O)c3ccc4c(c3)OCCO4)CC2)c1 | -1 | -9 | 7 | -1 | · | ·
COC(=O)c1ccc(CNCC(O)COc2ccc(-c3ccccc3)cc2)cc1 (stereo not given) | 89* | -11 | 6 | 2 | 3 | -4 | MPTP swell DR=8.8*;MPTP counter DR=>80
Cc1cccc(C)c1NC(=O)C1(C)CSCC(=O)N1Cc1cccc(C(F)(F)F)c1 (stereo not given) | -1 | · | · | · | · | ·
CCCCCCCCC(c1nc2ccccc2[nH]1)N1CCN=C(c2ccccc2)C1=O (stereo not given) | 2 | · | · | · | · | ·
Cc1nc(Nc2ccc(F)cc2)nc(Nc2ccc(F)cc2)c1[N+](=O)[O-] | 11 | 3 | 25 | 8 | 3 | ·
CCCCCCN1C=C/C(=C\C=C(C#N)C#N)c2ccccc21 | 51* | -27 | 39 | 42 | 43 | -10 | MPTP swell DR=9.3*;MPTP counter DR=<2.5*
O=C(Nc1ccc(Cl)cc1)c1nc[nH]c1C(=O)Nc1ccccc1F | 0 | · | · | · | · | ·
CC(OC(=O)c1ccc2c(c1)S(=O)(=O)c1ccccc1C2=O)C(N)=O (stereo not given) | -2 | -1 | 9 | -8 | -17 | ·
SMILES | MPTP inh | Calb FLC | Mdm2 MdmX PPI | Beta apoptosis | CSC inhib | MPTP counter | others
N#Cc1c(NC(=O)c2ccccc2Cl)n(Cc2ccccc2)c2nc3ccccc3nc12 | 51* | · | · | 106* | 112* | 51*
CC(C)CC(C(=O)Nc1oc(-c2ccccc2)c(-c2ccccc2)c1C#N)N1C(=O)c2ccccc2C1=O (stereo not given) | 74* | · | 17 | 4 | 13 | 69*
O=C(Nc1ccc(F)cc1)Nc1ccccc1N1CCCCC1 | 85* | -6 | 21 | 38 | 38 | 77*
CC(C)N1CCCC(C)(C(=O)Nc2nc3ccccc3[nH]2)C1 (stereo not given) | 0 | · | · | · | · | ·
Cc1ccc(NC(=O)C2CCN(C(=O)c3ccc(F)cc3)CC2)nc1 | -1 | · | -1 | -1 | -5 | ·
CCOC(=O)[C@@H]1[C@H]2COc3cc(OC)ccc3[C@H]2N2C(=O)N(c3cccc(F)c3)C(=O)[C@@]12C | 1 | · | -15 | -1 | -6 | ·
O=C(NNC1=C(C(=O)C(F)(F)F)CCC1)c1ccc(Br)cc1 | 93* | 92* | 40 | 6 | 107* | 75*
COC(=O)c1cc(NC(=O)c2c(-c3c(Cl)cccc3Cl)noc2C)ccc1N1CCOCC1 | 4 | 10 | 20 | 3 | -9 | ·
CC(C)c1ccc(-c2csc(NC(=O)c3cccs3)c2C(=O)O)cc1 | 62* | 10 | 3 | -1 | 41 | 56*
CC1CCN(C(=O)Cn2nnc(-c3ccc([N+](=O)[O-])cc3)n2)CC1 | 2 | -5 | -5 | -3 | -11 | ·
Cc1ccccc1NC(=S)NCCSc1ccc(Cl)cc1 | 92* | -31 | 18 | 1 | 20 | 86*
COc1ccc(NS(=O)(=O)c2ccc(N3CCCC3)c(NC(=S)Nc3ccc(SC(F)F)cc3)c2)cc1 | 64* | -21 | 20 | 17 | -3 | 81*
CC(=O)NC(NC(=S)Nc1ccc(N=Nc2ccccc2)cc1)C(Cl)(Cl)Cl (stereo not given) | 94* | 2 | 28 | 32 | 63 | 62*
COC(=O)NC(NC(=S)Nc1ccc([N+](=O)[O-])cc1)C(Cl)(Cl)Cl (stereo not given) | 93* | -23 | 32 | 16 | 25 | 80*
O=C(NC1CCCCC1)C1c2ccccc2OCC(=O)N1Cc1cccnc1 (stereo not given) | -1 | · | · | · | · | ·
COc1ccccc1CN=Cc1[nH]c2ccc(Br)c(Cl)c2c1O | 1 | ? | 15 | -7 | -5 | ·
O=C(O)CC(NC(=O)COc1ccccc1)c1cccc([N+](=O)[O-])c1 (stereo not given) | 1 | -9 | -12 | -2 | -5 | ·
CC(=O)N1CCCC(C)(C(=O)Nc2ccc3oc(C)nc3c2)C1 (stereo not given) | -2 | · | · | · | · | ·
COc1cccc(C(C)(O)c2nc(-c3cccs3)cs2)c1 (stereo not given) | 2 | · | · | · | · | ·
CN1CCN(c2ccccc2NC(=O)C(Cc2ccccc2)n2cccc2)CC1 (stereo not given) | 81* | -5 | 25 | 15 | 7 | -12 | MPTP swell DR=i;MPTP counter DR=>80
COc1cc(C(=O)NCC(c2ccccc2)N(C)C)ccc1OCC(=O)N1CCOCC1 (stereo not given) | -2 | 40 | 20 | -4 | -12 | ·
CCCOc1ccc(CSCCNC(=S)Nc2ccccc2)cc1 | 95* | -47 | 7 | 9 | 77* | 94*
CN(NC(=O)C(=O)NCc1ccco1)C(=O)Nc1ccc(Cl)cc1 | 85* | · | · | · | · | 109*
COc1cccc(CNc2nc3cc(C(C)=C(C)C)sc3c(=O)n2C)c1 | 0 | · | · | · | · | ·
